# From PubChem BioAssay (Tox21)
# Inconclusive results are not listed. A number with no mark means an inactive call. The source made the active and inactive calls. Calls follow the shape of the full dose curve.
# Experiment: p53 small molecule agonists, cell-based qHTS assay with human liver microsomes: qHTS cell viability counter screen (AID 1963579); also: nearly all actives have a fitted effect of over 45% in size
# Settings: p53RE-bla HCT-116 viability, ATP luminescence, 16 h, HLM; series mostly up to 66 µM; activity change, negative = cytotoxicity: at the top concentration
# Source text: National Center for Advancing Translational Sciences [NCATS]
# Division of Preclinical Innovation [DPI]
# U.S. Environmental Protection Agency [EPA]
# National Institutes of Environmental Health Sciences [NIEHS]
# National Toxicology Program [NTP]
# U.S. Food and Drug Administration [FDA]
# p53, a tumor suppressor protein, is activated following cellular insult, including DNA damage and other cellular stresses. The activation of p53 regulates cell fate by inducing DNA repair, cell cycle arrest, apoptosis, or cellular senescence. The activation of p53, therefore, is a good indicator of DNA damage and other cellular stresses. […] The activation of the reporter gene under culture conditions can be detected by fluorescence intensity. This cell line was used to screen the Tox21 10K compound library in the condition of presence of human liver microsomes and to identify agonists that activate the p53 signaling pathway after in vitro metabolic activation (Ooka et al., Archive of Toxicology 96:1975-1987, 2022).
# Tox21 Assay Protocol Summary:
# The p53RE-bla cells were dispensed at 4,000cells/3ul/well in 1536-well black-clear bottom plates. After the assay plates were incubated at 37 C, 5% CO2 incubator for 5 hours, 23 nL of compounds dissolved in DMSO, positive controls or DMSO only was transferred to the assay plate. Following compound addition, 3 uL of human liver microsomes (XenoTech, Kansas City, KS) at final concentration of 0.5 mg/mL and 1uL of B-Nicotinamide adenine dinucleotide 2'-phosphate (NADPH) at final concentration of 0.5 mg/mL were transferred to the assay plate. The plates were incubated at 37 C for 16 hours. 1 uL of LiveBLAzer detection mixture was added to each well and the plates were incubated at room temperature in the dark for 2 h. Fluorescence intensity at 460 and 530 nm emission and 405 nm excitation were measured by an Envision plate reader. For cell viability readout that measures cytotoxicity, 4 ul/well of CellTiter-Glo reagent was added into the assay plates using a Flying Reagent Dispenser. After 30 min incubation at room temperature, the luminescence intensity in the plates was measured using a ViewLux plate reader.
# % is scaled to controls: 0 for no effect and ±100 for the full control effect; potency is read from the fitted curve at half-maximal effect.
Structure (SMILES),"activity change, negative = cytotoxicity",Potency
CC[C@@H]([C@H](C)O)n1ncn(-c2ccc(N3CCN(c4ccc(OC[C@@H]5CO[C@@](Cn6cncn6)(c6ccc(F)cc6F)C5)cc4)CC3)cc2)c1=O,6.77% [at 30.3 µM],
NC(=O)Nc1nc2ccccc2[nH]1,-7.01%,
O=c1cc(O)c(Cl)c[nH]1,18.4% [at 30.3 µM],
O=C(Oc1ccccc1)c1ccc2ccccc2c1O,-9.44%,
CC(C)=CC=O,6.13%,
CCC(=O)C1CC(C(C)C)CC=C1C (stereo not given),2.04%,
c1cc[c]([Bi]([c]2ccccc2)[c]2ccccc2)cc1,-27.2%,
CCCC1CCOC(C)S1 (stereo not given),4.58%,
CCCCOC(=O)c1ccccc1,3.09%,
CSc1ccc(Oc2ccc(S(N)(=O)=O)cc2CN(C)C)cc1C,-13.8%,
CC(Cc1ccccc1)(NC(=O)CN)c1ccccc1 (stereo not given),6.57% [at 30.3 µM],
CC(C)(CO)[C@@H](O)C(=O)NCCCO,2.16% [at 30.3 µM],
COCC(=O)O[C@]1(CCN(C)CCCc2nc3ccccc3[nH]2)CCc2cc(F)ccc2[C@@H]1C(C)C,0.828% [at 30.3 µM],
C=CC(=O)OCCC#N,-23.6%,
CCCCNCCCC,1.65%,
CO/N=C(/C(=O)N[C@@H]1C(=O)N2C(C(=O)[O-])=C(C[n+]3ccn4ncccc43)CS[C@H]12)c1nsc(N)n1,-17.5% [at 30.3 µM],
Nc1nc(Cl)nc2c1ncn2[C@H]1C[C@H](O)[C@@H](CO)O1,-1.97%,
Sc1nc2ccccc2s1,-0.139%,
O[Si](c1ccccc1)(c1ccccc1)c1ccccc1,-1.55%,
CN(C/C=C/c1ccccc1)Cc1cccc2ccccc12,9.52% [at 30.3 µM],

Structure (SMILES),"activity change, negative = cytotoxicity",Potency
O=S(=O)(O)c1cc(Cl)c(Cl)cc1Cl,-1.59%,
CN(C)CCOCCO,7.2%,
N[C@@H](CCC(=O)N[C@@H](CS)C(=O)NCC(=O)O)C(=O)O,-1.1% [at 13.5 µM],
ClCCOCCOCCCl,11.8%,
CCCCCCCCCCCCN(CCCCCCCCCCCC)CCCCCCCCCCCC,0.712%,
O=C1NC(=O)c2cccc3cccc1c23,1.41%,
CCCOC(=O)CCCCC(=O)OCCC,21.1%,
SCCc1cnccn1,7.04%,
COC(C)CCO (stereo not given),14.1%,
C=C(C)C1CCC(C)(O)CC1 (stereo not given),2.1%,
CCCCCCCCCCCCCCCCCC[N+](C)(C)C,,40.9 µM (active)
CC(C)C[C@H](NC(=O)CNC(=O)[C@H](Cc1ccc(O)cc1)NC(=O)[C@H](CO)NC(=O)[C@H](Cc1c[nH]c2ccccc12)NC(=O)[C@H](Cc1cnc[nH]1)NC(=O)[C@@H]1CCC(=O)N1)C(=O)N[C@@H](CCCN=C(N)N)C(=O)N1CCC[C@H]1C(=O)NCC(N)=O (stereo in doubt),-8.36% [at 30.3 µM],
CN1CCCC(CC2c3ccccc3Sc3ccccc32)C1 (stereo not given),7.47% [at 30.3 µM],
CCCCc1oc2ccc(NS(C)(=O)=O)cc2c1C(=O)c1ccc(OCCCN(CCCC)CCCC)cc1,0.194% [at 30.3 µM],
CCN(CC)CCOC(=O)C(c1ccccc1)C1CCCCC1 (stereo not given),-2.93% [at 30.3 µM],
COC(=O)CCS,4.87%,
C1C2OC2C2C1C1CC2C2OC12 (stereo not given),-0.309%,
COC(=O)C(C)=O,1.48%,
CCCCNc1ccc(C(=O)OCCOCCOCCOCCOCCOCCOCCOCCOCCOC)cc1,-10.2% [at 30.3 µM],
C[C@H]1[C@@H](c2ccccc2)NC(=O)N1C,2.65%,
